# Tau fluor counter = counter-screen for tau fibril formation inhibitors; AID 1463; Potency, µM (doses to about 57.7 µM), for inactives: top-dose activity change, negative = decrease; tau K18 P301L Alexa594 fluorescence, heparin fibrillization; 0.93% of 280,000 active; further: potency means the concentration at half of the fitted maximal effect; nearly all actives have a fitted effect of over 55% in size
#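 Human tau K18 P301L (15 uM unlabeled, 0.24 uM Alexa 594-labeled) in 100 mM sodium acetate pH 7 with 20 uM heparin, 6 hr at 37 C. ThT 30 uM added, 1 hr ambient; Alexa 594 FP and total fluorescence read at 555/632 nm.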
# Coupling enz = counter-screen for Giardia aldolase inhibitors: coupling enzyme system | coupling enzyme system counterscreen, AmpLite Red fluorescence | activity change, negative = inhibition, % at 58.2 µM, hits read low | 0.67% of 290,000 active; in the data active means activity change below about -30%
#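 First, compound is pin-transferred into glyceraldehyde-3-phosphate coupling-enzyme reagent at 57.5 uM final and held 10 min at RT. Next, substrate, coupling system and AmpLite Red are added. After 20 min RT, fluorescence (525/598 nm) is read.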
# Tau ThT inhib = blocks human tau fibril formation measured by thioflavin T; 2.1% of 270,000 active; AID 1460; Potency, µM (titrated, usually from 57.4 µM), for inactives: top-dose activity, negative = inhibition, hits mostly inhibitors; recombinant tau K18 P301L (four-repeat tau fragment), heparin-induced fibrillization, ThT fluorescence; further: potency means the concentration at half of the fitted maximal effect; nearly all actives have a fitted effect of over 55% in size
# Target sequence (P10636 561-689 P618L limits assumed): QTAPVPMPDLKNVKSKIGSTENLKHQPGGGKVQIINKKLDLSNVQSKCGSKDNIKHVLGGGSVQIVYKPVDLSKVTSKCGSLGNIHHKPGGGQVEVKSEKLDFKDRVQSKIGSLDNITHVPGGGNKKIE
#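 Heparin-induced (20 uM) aggregation of recombinant human K18 P301L tau, 15 uM unlabeled with 0.24 uM labeled, pH 7 acetate buffer, 6 hr at 37 C with compound. Fibrils quantified by 30 uM ThT fluorescence after 1 hr ambient incubation.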
# Tau FP inhib = inhibitors of human tau fibril formation. P10636. K18 P301L tau heparin fibrillization, Alexa594 FP, 6 h. Potency, µM (top dose mostly 57.7 µM), without a hit: top-dose activity, negative = inhibition, most hits filed as inhibitors. 0.39% of 280,000 active. AID 1468; further: potency means the concentration at half of the fitted maximal effect; nearly all actives have a fitted effect of over 55% in size
#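 K18 P301L tau (15 uM unlabeled/0.24 uM Alexa 594-labeled, final) + compound + heparin 20 uM final; 100 mM NaOAc pH 7; 6 hr 37 C; ThT 30 uM final added, 1 hr RT; FP ex 555/em 632 nm.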
# Sfp inh = Sfp phosphopantetheinyl transferase inhibition; 3.5% of 310,000 active; Q9F4F7; Potency, µM, without a hit: largest response in the series, negative = inhibition, usual class: inhibitors; AID 1490; Biochemical Sfp PPTase activity, qHTS;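 further: the enzyme is Sfp with the accession as filed and its product quenches rhodamine fluorescence; potency means the concentration at half of the fitted maximal effect; 0% = enzyme reaction without inhibitor and -100% = no enzyme wells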
#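 Step 1, compound plus 15 nM Sfp-PPTase, 15 min, room temperature. Step 2, add rhodamine-CoA (5 uM) and BHQ-2-YbbR (12.5 uM). Step 3, read 525/598 nm fluorescence at 0 and 30 min.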
# * = called active by the depositor; ? = inconclusive; . = no result shown; [ ] = dose if it differs, or a comment. In the library only some 5.2% were active in any assay of this set; here they are far more common. Unless noted, the call rests on the fitted dose curve; in most records, active means well fitted curve in the direction sought with a large enough effect; inconclusive means small, poorly fitted or top-dose-only effect, or another doubt; inactive means no such curve, though single readings can be large; an effect the other way counts as inactive or inconclusive. Unless noted, on the % scale 0 is the no-effect control and ±100 the full control effect.
SMILES,Tau fluor counter,Coupling enz,Tau ThT inhib,Tau FP inhib,Sfp inh
CC(=O)c1ccc(N2C(=O)Nc3ccccc3S2(=O)=O)cc1,-3.9%,.,-4.4%,-2.0%,.
O=C(NCc1ccccn1)c1nn(-c2ccccc2Cl)nc1CO,-5.8%,.,-5.0%,-7.1%,.
CCOc1ccc2cc(C3CC(c4ccco4)=NN3S(C)(=O)=O)c(=O)[nH]c2c1 (stereo not drawn),-5.7%,-5.8,.,1.6%,22.4µM*
CCOc1cccc(C(=O)c2ccc(O)c(O)c2O)c1,?,-21.7,22.4µM*,?,-79.1%
O=C(N/N=C/c1c[nH]c2ccccc12)c1cccc(Cl)c1,.,0.2,.,.,5.4%
S=C(Nc1ccc(N2CCOCC2)cc1)Nc1ccc2nc(-c3ccco3)c(-c3ccco3)nc2c1,7.94µM*[quencher],-24.5,2.24µM*,?,-29.9%
O=C(O)C/C=C(\NC(=O)OCc1ccccc1)C(=O)OCc1ccccc1,-6.9%,2.2,-5.8%,-5.8%,79.4µM*
Cc1c(O)nc(SC2CC(=O)N(c3ccccc3)C2=O)[nH]c1=O (stereo not drawn),1.8%,0.4,2.2%,4.2%,79.4µM*
Oc1c(C(c2ccccc2Cl)N2CCN(Cc3ccccc3)CC2)sc2nc(-c3ccco3)nn12 (stereo not drawn),-13.3%,.,-6.8%,1.6%,.
CCOc1cc(C(c2c(C)[nH][nH]c2=O)c2c(C)[nH][nH]c2=O)ccc1OCc1ccc([N+](=O)[O-])cc1,?,-14.3,11.2µM*,-5.3%,3.2%
COc1cc(OC)c(C2CC(=O)N3CN(c4ccccc4C)CSC3=C2C#N)cc1OC (stereo not drawn),-24.3%,-28.5,28.2µM*,31.6µM*,3.98µM*
CCCc1cc(-c2nc(-c3ccc(Cl)cc3)cs2)ccn1,-10.9%,-0.1,?,1.4%,39.8µM*
CCc1ccc(NS(=O)(=O)c2ccc3[nH]cc(C(=O)NCc4ccc(C)cc4)c(=O)c3c2)cc1,?,.,9.7%,3.55µM*,.
C#CCOCCOCCOCCNc1nc(N2CCN(C(=O)[C@H](Cc3cc4ccccc4[nH]3)n3cc([C@@H](N)Cc4ccc(O)cc4)nn3)CC2)nc(N2CCN(C(=O)[C@H](Cc3cc4ccccc4[nH]3)n3cc([C@@H](N)CC(C)C)nn3)CC2)n1,-5.1%,-0.9,?,-7.3%,56.2µM*
O=S(=O)(CCc1ccccc1)c1nc2ccccc2s1,1.3%,0.3,-8.2%,-1.1%,-19.3%
O=C(O)C1CC(CCCP(=O)(O)O)CCN1 (stereo not drawn),.,1.5,.,.,-1.2%
Cc1cc(S(=O)(=O)Nc2cccc([N+](=O)[O-])c2)c(C)s1,.,0.3,.,.,15.6%
C=C(C)CNC(=S)N/N=C(\C)c1ccc(-n2ccnc2)cc1,-12.0%,3.3,-14.1%,-1.9%,6.0%
COc1cc(C2Nc3c(F)cccc3C3C=CCC32)cc(Br)c1OC (stereo not drawn),?,-2.1,?,-6.4%,39.8µM*
CCOc1cc(CNC(C)(C)CO)cc(Br)c1OCc1ccc(Cl)cc1Cl,-22.6%,-4.2,-9.9%,0.7%,44.7µM*
CCOC(=O)c1c(C)[nH]c(C)c1S(=O)(=O)N(C)CC(=O)Nc1ccc(C)c(N(C)C)c1,-27.1%,.,-16.2%,-3.9%,.
CCCCn1c(SCC(=O)OCC)nc2c1c(=O)[nH]c(=O)n2C,-5.4%,-1.2,-6.9%,6.8%,-21.3%
COC(=O)c1sc2nc3c(c(-c4cccs4)c2c1N)CCCC3,-1.8%,2.7,-13.4%,10.5%,79.4µM*
O=C(CSc1nc2ccccc2c2nc(-c3ccccc3)nn12)Nc1ccc(F)cc1,-5.4%,.,4.6%,-7.9%,.
COc1ccc(NC(=O)Nc2nc3ccccc3s2)cc1,8.91µM*[quencher],1.4,?,?,0.3%
SMILES,Tau fluor counter,Coupling enz,Tau ThT inhib,Tau FP inhib,Sfp inh
Cc1ccc(O)c(N=Nc2ccccc2)n1,-14.3%,1.5,17.8µM*,8.0%,?
NCCC[C@@H](CC(=O)N[C@@H]1CCCC[C@H]1C(=O)N[C@H](CC(=O)N[C@@H](CCC(=O)O)CC(=O)O)Cc1ccccc1)NC(=O)C[C@H](Cc1c[nH]c2ccccc12)NC(=O)[C@@H]1CNCC[C@H]1N,-6.3%,-0.5,-8.2%,-8.4%,-15.1%
COc1ccc(-n2c(C)nc3cc(C(=O)NC4CCCC4)ccc32)cc1,0.3%,.,-5.0%,0.4%,.
CCC(C(=O)N1CCN(c2ccccc2)CC1)n1c(C)c2cnn(-c3ccccc3)c(=O)c2c1C (stereo not drawn),-16.3%,.,-11.7%,-1.0%,.
O=C(N/N=C/c1ccccc1)C(=O)N/N=C/c1ccccc1,.,-0.4,.,.,-2.9%
COC(=O)c1ccc(NC(=O)C(=O)NCC(c2cccnc2)N2CCc3ccccc32)cc1 (stereo not drawn),-16.9%,.,-2.5%,4.6%,.
COc1cccc(C2C(C#N)=C(N)Oc3cc(C)n(Cc4ccco4)c(=O)c32)c1 (stereo not drawn),-16.7%,0.5,?,1.5%,7.94µM*
CCCCSCCCNC(=O)C1CCN(Cc2nc(-c3ccc(CC)cc3)oc2C)CC1,-1.7%,.,?,4.9%,.
CCn1c(=O)c2sccc2n2c(CCCC(=O)N3CCN(c4ccc(F)cc4)CC3)nnc12,-0.8%,.,0.7%,-0.9%,.
O=C(NCc1cccc(F)c1)C1CCN(c2nc3ccccc3nc2C(F)(F)F)CC1,-11.9%,.,9.3%,-17.0%,.
Cc1ccc(/C=C/C(=O)N2CCN(S(=O)(=O)c3ccc(C)c(C)c3)CC2)o1,-5.3%,0.8,?,-18.0%,17.8µM*
Cc1ccc(OCCn2cc(/C=N/NC(=O)c3ccncc3)c3ccccc32)cc1,12.6µM*[quencher],-1.5,-8.0%,5.5%,0.2%
Cc1ccc(CNC(=O)Cn2cc3c(n2)-c2c(oc(C(=O)N4CCOCC4)c2C)CC3)cc1,-4.9%,.,-4.6%,3.1%,.
CCOC(=O)C1=C(N)Oc2c(c(=O)[nH]c3ccccc23)C1c1ccccc1 (stereo not drawn),3.4%,-10.9,8.3%,-3.1%,20µM*
O=C1c2ccccc2-c2nc3ccccc3nc21,?,-6.6,20µM*,?,3.3%
Cc1cc2c(c(=O)n1Cc1cccnc1)C(c1ccccc1)C(C#N)=C(N)O2 (stereo not drawn),-13.3%,0.9,-11.3%,-7.8%,-24.7%
Cc1ccc(/C=N/N=C2/NC(=O)C(CC(=O)Nc3ccc(Cl)cc3)S2)o1 (stereo not drawn),-10.9%,0.8,-5.5%,-14.6%,35.5µM*
Cc1cnc(CNc2ncncc2-c2cccc(NS(C)(=O)=O)c2)cn1,.,0.9,.,.,-5.1%
CCC(=O)N(C)/C=C1\Sc2ccccc2C1=O,1.0%,.,?,17.3%,-9.7%
COc1ccc(-c2nc(SCC(=O)Nc3ccc4c(c3)OCCO4)c(-c3ccc(C)cc3)[nH]2)cc1OC,7.94µM*[quencher],.,?,14.4%,.

# Bioassay records (PubChem)
